# Measurements from PMC5540273 (PLoS ONE, 2017).
# What was measured:
# Settings in all cases: concentration: 1 μM, replicates: in singlicate; n = 1
# MST2 = system: T1, MST2
# T1 construct: gene STK3
# MST3 = system: T2, MST3
# T2 construct: gene STK24
# MST4 = system: MST4
# MTOR = system: MTOR
# MUSK = system: MUSK
# MYLK2 = system: MYLK2
# MYLK4 = system: MYLK4
# MYLK = system: MYLK
# MYO3A = system: MYO3A
# MYO3B = system: MYO3B
# NDR1 = system: T3, NDR1
# T3 construct: gene STK38
# NDR2 = system: NDR2
# NEK10 = system: NEK10
# NEK11 = system: NEK11
# NEK1 = system: NEK1
# NEK2 = system: NEK2
# NEK3 = system: NEK3
# NEK4 = system: NEK4
# NEK5 = system: NEK5
# NEK6 = system: NEK6
# 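Note: KINOMEscan kinase panel screen.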
SMILES,%Inh (MST2),%Inh (MST3),%Inh (MST4),%Inh (MTOR),%Inh (MUSK),%Inh (MYLK2),%Inh (MYLK4),%Inh (MYLK),%Inh (MYO3A),%Inh (MYO3B),%Inh (NDR1),%Inh (NDR2),%Inh (NEK10),%Inh (NEK11),%Inh (NEK1),%Inh (NEK2),%Inh (NEK3),%Inh (NEK4),%Inh (NEK5),%Inh (NEK6)
NC(=O)c1nnc2ccccc2c1N,65%,0%,15%,10%,10%,0%,78%,37%,9%,5%,20%,0%,85%,0%,0%,16%,31%,4%,3%,10%
Cc1cccc(-c2nc(Nc3ccncc3)c3ccccc3n2)n1 [GW855857],0%,3%,0%,50%,17%,7%,7%,12%,0%,17%,8%,6%,0%,0%,0%,0%,30%,0%,10%,21%
Cc1ccccc1-n1cnc2c(N)ncnc21 [SKF-97510],15%,18%,0%,0%,0%,0%,0%,0%,0%,42%,0%,20%,0%,0%,11%,0%,0%,0%,9%,0%
COc1cc2ncnc(Nc3ccc4nc(-c5ccccc5)[nH]c4c3)c2cc1OC.Cl [GW282450],0%,0%,0%,16%,10%,0%,8%,29%,21%,0%,17%,0%,14%,2%,0%,0%,0%,4%,29%,0%
COc1cccc(NC(=O)NC2CCN(c3ccnc(Nc4ccc(F)cc4)n3)C2)c1 (stereo not drawn) [GSK1379721],17%,0%,0%,19%,0%,1%,6%,0%,25%,6%,9%,27%,0%,2%,0%,1%,6%,0%,29%,0%
Cl.NC(=O)c1cccc(Nc2nccc(Nc3ccc(Oc4cccc(Cl)c4)c(Cl)c3)n2)c1 [GW659008],0%,10%,0%,0%,13%,21%,14%,3%,6%,3%,0%,0%,0%,0%,0%,0%,0%,1%,32%,0%
Cc1c(Cn2ccn3c(=O)cc(N4CCOCC4)nc23)cccc1C(F)(F)F [GSK2289044],0%,0%,0%,15%,17%,0%,0%,16%,12%,2%,31%,0%,0%,0%,0%,8%,0%,0%,2%,0%
Cc1ccc(NC(=O)Nc2cc(C(C)(C)C)nn2-c2ccccc2)cc1 [GSK1014915],23%,5%,13%,30%,17%,9%,4%,11%,0%,0%,0%,0%,19%,0%,0%,12%,8%,10%,0%,0%
COc1cc(Nc2nccc(N3CCC(NC(=O)Nc4cc(C)ccc4C)C3)n2)cc(OC)c1OC (stereo not drawn) [GSK1379762],0%,6%,0%,10%,25%,6%,0%,12%,2%,0%,0%,0%,20%,0%,22%,25%,9%,4%,91.6%,1%
C[C@@H]1CCCCN1c1cc(-c2ccc3c(N)n[nH]c3c2)nc(N)n1 [GSK2258759],0%,7%,0%,2%,5%,0%,0%,5%,30%,0%,24%,12%,0%,0%,0%,3%,10%,0%,8%,0%
O=C1NC(=O)C(N2CCc3ccccc32)=C1c1ccccc1Cl [SB-373598],0%,0%,8%,15%,2%,22%,0%,8%,14%,9%,12%,0%,18%,0%,0%,1%,7%,15%,9%,0%
Cl.c1ccc(-c2n[nH]cc2-c2ccnc(-c3ccc(CN4CCOCC4)cc3)c2)nc1 [GW776245],0%,0%,0%,42%,1%,10%,0%,2%,0%,1%,14%,31%,0%,0%,0%,21%,14%,0%,6%,22%
O=C(Nc1ccccc1)Nc1cccc(Oc2ccc3nccn3n2)c1,0%,3%,0%,21%,0%,0%,0%,0%,0%,0%,4%,0%,0%,0%,0%,0%,8%,0%,0%,0%
COc1cc2nccc(Nc3ccc(NC(=O)c4ccc(C)cc4)c(O)c3)c2cc1OC.Cl [GW440132],0%,0%,0%,4%,13%,4%,0%,11%,10%,0%,0%,0%,0%,0%,2%,0%,0%,0%,14%,0%
Cl.O=C(Nc1cccc(-c2nn3ncccc3c2-c2ccnc(Nc3cccnc3)n2)c1)c1c(F)cccc1F [GSK312879],19%,0%,0%,15%,23%,13%,1%,2%,0%,0%,0%,0%,7%,0%,0%,14%,0%,23%,0%,0%
O=c1cc(N2CCOCC2)nc2n(Cc3cccc(Cl)c3Cl)ccn12 [GSK2286295],0%,0%,0%,17%,8%,2%,0%,25%,0%,8%,12%,0%,0%,0%,0%,4%,1%,6%,4%,0%
Cc1ccc(NC(=O)Nc2cccc(Cl)c2)cc1-c1ccc(C(=O)Nc2ccncc2)cc1 [GSK1398468],0%,0%,0%,9%,5%,9%,13%,8%,100%,0%,25%,0%,3%,0%,0%,2%,16%,0%,20%,0%
CS(=O)(=O)c1ccc(-c2c(-c3ncn[nH]3)sc(N3CCOCC3)c2C#N)cc1,13%,100%,0%,74%,2%,12%,29%,9%,4%,4%,18%,0%,36%,0%,4%,0%,40%,0%,7%,31%
COc1ccc2nc(-c3cccc(C)n3)nc(Nc3ccncc3)c2c1 [GSK204919],0%,0%,0%,43%,1%,0%,0%,5%,0%,0%,0%,0%,3%,7%,0%,0%,0%,11%,17%,0%
COc1ccc(CNC(=O)NC2CCN(c3ccnc(Nc4cc(OC)c(OC)c(OC)c4)n3)C2)cc1 (stereo not drawn) [GSK1379748],1%,0%,0%,14%,2%,4%,2%,10%,36%,0%,21%,44%,6%,18%,8%,0%,20%,30%,93.1%,0%
COc1ccc(Nc2nccc(NCCNC(=O)Nc3ccccc3F)n2)cc1 [GSK1379901],0%,0%,0%,22%,15%,0%,0%,15%,12%,0%,26%,0%,13%,0%,0%,0%,19%,0%,3%,0%
